Article PMC4336329 (PLoS ONE, 2015)
Out of some 310,000 compounds screened, about 14,000 (4.5%) showed an effect of 50% or more. The effect is printed as a negative number. Only a selection was taken, and strong results are over-represented in it overall.

Biological target: human ether-à-go-go-related gene (hERG) potassium channel (human, UniProt Q12809)
Test: primary screen, population patch clamp on CHO cells stably expressing hERG; higher = less effect of the substance
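Note: peak tail current of the secondary pulse compared with the same well before compound.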

Sequence of human ether-à-go-go-related gene (hERG) potassium channel (Q12809 whole entry, looked up): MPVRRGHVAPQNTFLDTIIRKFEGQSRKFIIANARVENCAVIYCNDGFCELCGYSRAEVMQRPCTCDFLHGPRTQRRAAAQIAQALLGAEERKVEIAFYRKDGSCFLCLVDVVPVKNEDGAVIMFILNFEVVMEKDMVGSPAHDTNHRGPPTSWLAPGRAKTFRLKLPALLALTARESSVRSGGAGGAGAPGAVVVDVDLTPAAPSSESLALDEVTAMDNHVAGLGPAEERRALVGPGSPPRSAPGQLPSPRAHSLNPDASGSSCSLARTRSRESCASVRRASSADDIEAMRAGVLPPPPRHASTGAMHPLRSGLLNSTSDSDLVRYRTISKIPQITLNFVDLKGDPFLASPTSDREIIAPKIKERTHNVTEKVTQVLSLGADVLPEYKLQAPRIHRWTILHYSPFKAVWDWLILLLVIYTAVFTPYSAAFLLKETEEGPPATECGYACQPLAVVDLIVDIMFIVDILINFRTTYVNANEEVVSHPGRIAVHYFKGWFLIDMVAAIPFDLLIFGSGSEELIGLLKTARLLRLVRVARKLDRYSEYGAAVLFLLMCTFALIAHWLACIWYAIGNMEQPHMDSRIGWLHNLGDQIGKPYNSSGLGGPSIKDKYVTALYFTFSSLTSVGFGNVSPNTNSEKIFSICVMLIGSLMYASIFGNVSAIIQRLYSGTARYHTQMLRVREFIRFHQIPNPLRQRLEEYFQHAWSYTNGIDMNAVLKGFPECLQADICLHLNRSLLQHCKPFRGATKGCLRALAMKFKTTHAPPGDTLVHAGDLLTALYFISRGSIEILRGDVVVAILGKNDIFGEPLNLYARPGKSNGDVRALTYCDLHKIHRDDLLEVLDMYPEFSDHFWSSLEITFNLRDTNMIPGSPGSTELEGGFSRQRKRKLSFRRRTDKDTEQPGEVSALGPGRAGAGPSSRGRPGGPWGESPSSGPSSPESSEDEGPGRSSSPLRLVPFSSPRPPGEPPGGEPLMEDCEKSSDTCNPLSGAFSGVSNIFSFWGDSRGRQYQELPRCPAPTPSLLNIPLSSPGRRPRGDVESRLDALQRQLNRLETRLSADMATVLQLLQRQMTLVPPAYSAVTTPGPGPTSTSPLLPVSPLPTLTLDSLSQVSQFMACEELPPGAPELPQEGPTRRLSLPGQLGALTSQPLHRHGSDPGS

SMILES	hERG current change (%, negative = inhibition) at 10uM [%]
CC(=O)c1cccc(NC(=O)Nc2ccc(C(=O)N3CCOCC3)cc2)c1	-0.351
Cc1cc(C)cc(SCc2noc(C(=O)NCCCN3CCOCC3)c2C(=O)NCCCN2CCOCC2)c1	-30.4
Cc1ccc(S(=O)(=O)N2CCC(N3CCCCCC3)CC2)cc1	-23.2
CCCc1cc(C(=O)Nc2sc3c(c2C(=O)OCC)CCCC3)no1	6.07
Cc1cc(N2CCN(c3ccc(F)cc3)CC2)n2ncnc2n1	-57.6
Cc1ccc(NC(=O)NC(=O)CN2CCC(C(N)=O)CC2)c(C)c1	12
CCC(=O)OC1(C)C(=O)C=C2C=C(C3CC3)OC=C2C1=O (stereo not drawn)	12.5
CSCCC(NC(=O)c1ccc(Cl)cc1)C(=O)OCC(=O)N1CCCC1=O (stereo not drawn)	-2.69
CCOc1ccc2ccccc2c1CNCCc1ccc(S(N)(=O)=O)cc1.Cl	-73.1
NC(=O)c1cc(Cc2ccccc2)sc1NC(=O)c1ccco1	-13.6
Cc1cccn2c(CN(C)C3CCOC3)c(C(=O)N3CCCCC3)nc12 (stereo not drawn)	32.3
O=C(N/N=C/c1cccc(O)c1)C(=O)N1CCCCCC1	24.6
O=C1N(Cc2cccnc2)C[C@@H]2C[C@@H](c3ccccc3C(F)(F)F)N3CCC[C@@]123	-11.2
COC1=C(Nc2ccccc2OC)C(=O)c2ccccc2C1=O	0.0125
Cc1cccc[n+]1CCCCCCCCCC[n+]1ccccc1C.[Br-]	37.8
O=c1[nH]c(=O)n(CCC2=CCCCC2)c(O)c1C=NC1CCN(Cc2ccccc2)CC1	-58.6
Cc1ccc2c(c1)c1c(n2CC(O)CN2CCCCC2C)CCCC1 (stereo not drawn)	-42.6
Cc1ccc(C(=O)CSc2nnnn2C(C)C)c(C)c1	-3.38
Cc1occc1C(=O)NC1CCCN(Cc2ccc(Cl)cc2)C1 (stereo not drawn)	-38.4
Cc1ccc(-c2cc(C(=O)N/N=C/c3ccc(F)cc3)n[nH]2)o1	4.98
CC(C)c1ccc(NC(=O)CCS(=O)(=O)c2cccc3nonc23)cc1	1.81

SMILES	hERG current change (%, negative = inhibition) at 10uM [%]
O=C(N/C(=C\c1ccco1)C(=O)N1CCCC(CO)C1)c1ccccc1 (stereo not drawn)	15.6
CC(=O)N1CCN(c2ccccc2NC(=O)COc2ccccc2C)CC1	-14
O=C(CN1CCN(C(=O)c2c(F)cccc2F)CC1)Nc1ccccc1C(F)(F)F	-20.9
CN1CCN(C(=O)C2CCN(c3ncnc4c3nc3n4CCCCC3)CC2)CC1	17.7
COc1cccc(-n2c(SCC(=O)NCCC3=CCCCC3)nc3n[nH]c(C)c3c2=N)c1	-58.9
Cc1nn(C)c(C)c1S(=O)(=O)N1CCCC(C(=O)N2CCN(c3ccccc3)CC2)C1 (stereo not drawn)	-27.6
COC(=O)C1=C(c2ccc(OC(F)(F)F)cc2)C[C@@H]2CC[C@H]1N2C(=O)NCCNC(C)=O	2.65
CCCC(=O)Nc1cccc(C(=O)Nc2ccccc2OCC)c1	-14.7
Cl.Fc1ccccc1Nc1nc(Cl)nc(Cl)n1	7.69
CCN(CC)C(=O)C1CCN(Cc2cccc(OCc3ccccc3)c2)CC1.O=C(O)C(=O)O	-39.6
CCOC(=O)C1CCN(CC(=O)c2c(C)[nH]c3cc(C)ccc23)CC1	-60.5
O=c1[nH]cnc2c1nc(SCc1ccccc1)n2C1OC(CO)C(O)C1O (stereo not drawn)	-2.32
C=CCn1c(=N)c(C#N)cc2c(=O)n3ccccc3nc21	-35.3
CCN1CCn2c3c(c4cc(C)ccc42)CCCC31 (stereo not drawn)	-54.2
CCN(CC)P(=O)(c1n(CC)cc[n+]1CC)N(CC)CC.[I-]	15.1
O=C(O)C1=C[C@H](c2ccc(Br)cc2)C[C@H](OCc2ccc(CO)cc2)O1	15.1
CCOC(=O)c1cc(-c2ccccc2)sc1NC(=O)COC(=O)c1cccc(S(N)(=O)=O)c1	10.2
Cc1[nH]c2ccccc2c1C(=O)C(=O)N1CC=C(c2ccccc2)CC1	-11.3
O=C(Nc1cccnc1)/C(N=Nc1cccnc1)=C(\O)c1ccccc1	-53
O=C(COc1ccccc1)Nc1nccs1	-13.5
Cc1cc(C)cc(OCC(O)CN2CCC(CN3C(=O)c4cccc5cccc(c45)C3=O)CC2)c1.Cl (stereo not drawn)	-70
